# What was measured:
# [1] = biological target: Sphingosine kinase 1 (Homo sapiens) (UniProt Q9NYA1); conditions: at 1 µM;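 note: mean SPHK1 inhibition value reported from the GSK PKIS kinase panel screen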
# [2] = biological target: T1, Sphingosine kinase 2 (Homo sapiens) (UniProt Q9NRA0); conditions: at 0.1 µM
# T1 sequence (whole entry): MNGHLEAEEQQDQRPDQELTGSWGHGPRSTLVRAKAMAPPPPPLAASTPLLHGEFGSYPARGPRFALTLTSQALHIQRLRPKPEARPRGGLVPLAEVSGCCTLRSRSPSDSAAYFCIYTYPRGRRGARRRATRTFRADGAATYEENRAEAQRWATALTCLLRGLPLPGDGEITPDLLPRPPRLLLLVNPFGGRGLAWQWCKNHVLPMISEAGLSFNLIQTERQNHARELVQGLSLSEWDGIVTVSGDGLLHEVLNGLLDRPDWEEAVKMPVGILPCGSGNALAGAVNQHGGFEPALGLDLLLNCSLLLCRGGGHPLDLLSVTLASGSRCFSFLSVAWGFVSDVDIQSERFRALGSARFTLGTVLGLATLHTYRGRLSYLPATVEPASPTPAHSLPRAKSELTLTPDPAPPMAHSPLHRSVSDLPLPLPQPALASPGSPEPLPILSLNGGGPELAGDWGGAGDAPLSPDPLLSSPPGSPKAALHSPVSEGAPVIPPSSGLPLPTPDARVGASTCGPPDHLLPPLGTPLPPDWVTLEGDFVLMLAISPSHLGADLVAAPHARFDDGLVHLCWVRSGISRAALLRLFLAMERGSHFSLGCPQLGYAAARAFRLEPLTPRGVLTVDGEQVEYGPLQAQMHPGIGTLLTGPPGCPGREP
# [3] = biological target: T1, Sphingosine kinase 2 (Homo sapiens); conditions: at 1 µM
# [4] = biological target: Casein kinase II subunit alpha (Homo sapiens) (UniProt P68400); conditions: at 0.1 µM
# Sequence of Casein kinase II subunit alpha (Homo sapiens) (P68400 whole entry, looked up): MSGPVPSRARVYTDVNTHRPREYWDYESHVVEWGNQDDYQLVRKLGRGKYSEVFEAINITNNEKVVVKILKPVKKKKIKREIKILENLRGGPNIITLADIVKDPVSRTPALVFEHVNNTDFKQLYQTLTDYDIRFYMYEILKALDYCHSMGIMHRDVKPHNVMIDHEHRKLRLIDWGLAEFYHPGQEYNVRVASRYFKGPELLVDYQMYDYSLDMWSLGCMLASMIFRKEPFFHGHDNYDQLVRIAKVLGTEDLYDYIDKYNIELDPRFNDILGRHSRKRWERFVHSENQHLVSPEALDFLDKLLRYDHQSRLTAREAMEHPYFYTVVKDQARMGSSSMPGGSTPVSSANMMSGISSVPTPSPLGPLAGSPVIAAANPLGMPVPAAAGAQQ
# [5] = biological target: Casein kinase II subunit alpha (Homo sapiens) (UniProt P68400); conditions: at 1 µM
# [6] = biological target: T2, Inhibitor of nuclear factor kappa-B kinase subunit alpha (Homo sapiens) (UniProt O15111); conditions: at 0.1 µM
# T2 sequence (whole entry): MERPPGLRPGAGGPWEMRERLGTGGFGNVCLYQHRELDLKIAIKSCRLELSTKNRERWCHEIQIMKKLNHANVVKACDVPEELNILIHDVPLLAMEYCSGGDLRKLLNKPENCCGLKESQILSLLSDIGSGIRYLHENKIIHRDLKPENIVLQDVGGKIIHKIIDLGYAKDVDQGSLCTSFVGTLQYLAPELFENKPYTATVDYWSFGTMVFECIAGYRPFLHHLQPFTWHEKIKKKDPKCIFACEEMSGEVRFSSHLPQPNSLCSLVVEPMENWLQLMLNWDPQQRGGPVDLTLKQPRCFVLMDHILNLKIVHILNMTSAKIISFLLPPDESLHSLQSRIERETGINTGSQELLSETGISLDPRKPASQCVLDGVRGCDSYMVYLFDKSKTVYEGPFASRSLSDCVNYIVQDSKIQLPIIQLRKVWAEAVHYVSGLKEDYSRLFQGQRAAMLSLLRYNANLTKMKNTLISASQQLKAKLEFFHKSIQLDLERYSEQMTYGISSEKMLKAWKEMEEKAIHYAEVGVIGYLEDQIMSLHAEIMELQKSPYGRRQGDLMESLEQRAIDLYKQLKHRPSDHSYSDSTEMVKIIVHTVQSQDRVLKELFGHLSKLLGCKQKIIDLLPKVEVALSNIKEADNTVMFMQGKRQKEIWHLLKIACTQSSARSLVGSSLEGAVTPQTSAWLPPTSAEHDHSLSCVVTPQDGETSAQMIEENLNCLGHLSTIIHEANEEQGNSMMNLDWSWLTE
# [7] = biological target: T2, Inhibitor of nuclear factor kappa-B kinase subunit alpha (Homo sapiens); conditions: at 1 µM
# [8] = biological target: T3, Inhibitor of nuclear factor kappa-B kinase subunit beta (Homo sapiens) (UniProt O14920); conditions: at 0.1 µM
# T3 sequence (whole entry): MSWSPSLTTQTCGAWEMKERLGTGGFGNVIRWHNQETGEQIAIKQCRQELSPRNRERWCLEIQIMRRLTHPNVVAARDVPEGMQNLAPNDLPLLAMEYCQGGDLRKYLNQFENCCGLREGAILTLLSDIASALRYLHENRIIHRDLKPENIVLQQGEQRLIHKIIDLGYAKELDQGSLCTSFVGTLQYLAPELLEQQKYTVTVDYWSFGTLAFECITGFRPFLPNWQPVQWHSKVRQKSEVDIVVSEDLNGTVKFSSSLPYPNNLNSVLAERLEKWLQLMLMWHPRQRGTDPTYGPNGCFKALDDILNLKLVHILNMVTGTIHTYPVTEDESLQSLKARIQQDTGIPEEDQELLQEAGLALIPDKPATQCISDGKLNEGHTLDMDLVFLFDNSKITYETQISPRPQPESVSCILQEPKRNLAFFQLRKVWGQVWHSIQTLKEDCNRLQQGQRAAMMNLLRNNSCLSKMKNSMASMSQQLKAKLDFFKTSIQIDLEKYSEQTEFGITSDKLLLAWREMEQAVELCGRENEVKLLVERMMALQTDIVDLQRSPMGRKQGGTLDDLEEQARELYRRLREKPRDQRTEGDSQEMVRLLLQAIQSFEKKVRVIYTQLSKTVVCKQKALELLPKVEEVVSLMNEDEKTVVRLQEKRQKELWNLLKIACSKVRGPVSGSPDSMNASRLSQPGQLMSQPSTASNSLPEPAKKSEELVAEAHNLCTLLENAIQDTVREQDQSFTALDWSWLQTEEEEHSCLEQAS
# [9] = biological target: T3, Inhibitor of nuclear factor kappa-B kinase subunit beta (Homo sapiens); conditions: at 1 µM
# [10] = biological target: T4, Inhibitor of nuclear factor kappa-B kinase subunit epsilon (Homo sapiens) (UniProt Q14164); conditions: at 0.1 µM
# T4 sequence (whole entry): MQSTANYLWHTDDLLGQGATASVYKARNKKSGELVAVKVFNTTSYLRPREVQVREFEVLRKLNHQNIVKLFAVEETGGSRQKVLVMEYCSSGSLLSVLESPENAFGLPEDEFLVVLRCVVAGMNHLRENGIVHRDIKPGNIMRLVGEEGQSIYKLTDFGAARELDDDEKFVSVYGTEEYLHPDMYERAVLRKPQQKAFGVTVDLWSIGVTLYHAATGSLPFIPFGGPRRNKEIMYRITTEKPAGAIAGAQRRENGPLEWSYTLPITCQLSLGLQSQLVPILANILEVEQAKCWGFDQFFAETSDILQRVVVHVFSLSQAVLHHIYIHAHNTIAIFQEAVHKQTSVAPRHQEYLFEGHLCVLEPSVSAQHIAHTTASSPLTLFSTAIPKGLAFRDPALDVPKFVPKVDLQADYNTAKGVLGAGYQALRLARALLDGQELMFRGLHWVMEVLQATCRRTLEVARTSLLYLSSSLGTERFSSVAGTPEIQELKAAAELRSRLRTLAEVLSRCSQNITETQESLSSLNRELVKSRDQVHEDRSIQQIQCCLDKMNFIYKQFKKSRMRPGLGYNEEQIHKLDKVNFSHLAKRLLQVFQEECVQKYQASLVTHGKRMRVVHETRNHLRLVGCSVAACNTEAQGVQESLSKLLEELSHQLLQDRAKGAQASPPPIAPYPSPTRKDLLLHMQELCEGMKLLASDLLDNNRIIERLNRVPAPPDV
# [11] = biological target: T4, Inhibitor of nuclear factor kappa-B kinase subunit epsilon (Homo sapiens); conditions: at 1 µM
# [12] = biological target: T5, Serine/threonine-protein kinase Nek1 (Homo sapiens) (UniProt Q96PY6); conditions: at 0.1 µM
# T5 sequence (whole entry): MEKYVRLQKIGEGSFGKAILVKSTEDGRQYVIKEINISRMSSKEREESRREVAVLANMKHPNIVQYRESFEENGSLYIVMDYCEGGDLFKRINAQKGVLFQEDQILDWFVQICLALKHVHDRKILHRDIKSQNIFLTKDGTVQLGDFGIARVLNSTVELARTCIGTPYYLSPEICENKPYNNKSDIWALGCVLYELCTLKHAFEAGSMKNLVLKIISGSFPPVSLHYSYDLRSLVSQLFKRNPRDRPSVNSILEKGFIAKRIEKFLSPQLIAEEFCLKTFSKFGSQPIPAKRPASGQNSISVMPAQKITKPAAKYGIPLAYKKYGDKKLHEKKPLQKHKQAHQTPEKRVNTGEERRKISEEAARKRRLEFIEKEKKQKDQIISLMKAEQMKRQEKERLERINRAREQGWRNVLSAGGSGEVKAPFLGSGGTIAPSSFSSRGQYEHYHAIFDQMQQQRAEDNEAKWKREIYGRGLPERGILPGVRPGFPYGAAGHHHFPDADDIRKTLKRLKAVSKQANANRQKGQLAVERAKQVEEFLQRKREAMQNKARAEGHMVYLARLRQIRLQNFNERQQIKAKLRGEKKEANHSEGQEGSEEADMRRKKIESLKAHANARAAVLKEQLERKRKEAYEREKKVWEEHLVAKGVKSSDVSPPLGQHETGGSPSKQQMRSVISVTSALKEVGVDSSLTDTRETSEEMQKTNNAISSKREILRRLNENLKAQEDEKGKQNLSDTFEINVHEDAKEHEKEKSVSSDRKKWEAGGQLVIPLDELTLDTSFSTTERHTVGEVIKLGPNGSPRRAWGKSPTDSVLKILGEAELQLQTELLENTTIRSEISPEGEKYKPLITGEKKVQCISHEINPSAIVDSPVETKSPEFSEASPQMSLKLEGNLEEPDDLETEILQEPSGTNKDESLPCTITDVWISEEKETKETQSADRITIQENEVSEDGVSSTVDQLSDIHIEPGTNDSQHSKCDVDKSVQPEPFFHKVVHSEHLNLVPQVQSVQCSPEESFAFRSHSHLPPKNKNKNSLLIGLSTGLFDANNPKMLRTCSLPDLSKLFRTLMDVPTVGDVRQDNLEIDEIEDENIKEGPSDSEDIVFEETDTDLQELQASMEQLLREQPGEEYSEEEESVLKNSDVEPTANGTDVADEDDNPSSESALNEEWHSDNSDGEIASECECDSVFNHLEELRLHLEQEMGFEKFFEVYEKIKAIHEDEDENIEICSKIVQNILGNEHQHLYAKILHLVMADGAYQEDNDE
# [13] = biological target: T5, Serine/threonine-protein kinase Nek1 (Homo sapiens); conditions: at 1 µM
# [14] = biological target: T6, Serine/threonine-protein kinase Nek2 (Homo sapiens) (UniProt P51955); conditions: at 0.1 µM
# T6 sequence (whole entry): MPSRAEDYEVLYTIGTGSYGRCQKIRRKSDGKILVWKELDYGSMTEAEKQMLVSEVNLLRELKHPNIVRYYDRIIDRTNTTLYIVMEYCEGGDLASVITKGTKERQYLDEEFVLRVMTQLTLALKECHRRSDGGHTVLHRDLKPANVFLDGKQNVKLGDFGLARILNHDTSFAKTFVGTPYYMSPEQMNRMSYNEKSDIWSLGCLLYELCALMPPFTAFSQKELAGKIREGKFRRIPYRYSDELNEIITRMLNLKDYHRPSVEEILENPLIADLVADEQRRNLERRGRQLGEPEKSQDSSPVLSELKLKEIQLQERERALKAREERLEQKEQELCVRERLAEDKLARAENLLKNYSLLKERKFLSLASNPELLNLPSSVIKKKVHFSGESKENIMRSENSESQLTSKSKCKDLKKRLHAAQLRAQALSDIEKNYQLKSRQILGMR
# [15] = biological target: T6, Serine/threonine-protein kinase Nek2 (Homo sapiens); conditions: at 1 µM
# [16] = biological target: Serine/threonine-protein kinase Nek6 (Homo sapiens) (UniProt Q9HC98); conditions: at 0.1 µM
# Sequence of Serine/threonine-protein kinase Nek6 (Homo sapiens) (Q9HC98 whole entry): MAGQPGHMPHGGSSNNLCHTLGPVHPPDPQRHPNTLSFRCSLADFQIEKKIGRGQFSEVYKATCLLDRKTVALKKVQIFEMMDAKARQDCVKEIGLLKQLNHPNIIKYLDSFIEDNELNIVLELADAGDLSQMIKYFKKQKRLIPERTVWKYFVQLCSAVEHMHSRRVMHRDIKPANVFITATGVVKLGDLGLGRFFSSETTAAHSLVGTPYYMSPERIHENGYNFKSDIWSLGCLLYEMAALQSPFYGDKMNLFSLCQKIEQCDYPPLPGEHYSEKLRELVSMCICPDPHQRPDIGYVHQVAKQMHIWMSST
# [17] = biological target: Serine/threonine-protein kinase Nek6 (Homo sapiens) (UniProt Q9HC98); conditions: at 1 µM
# [18] = biological target: Serine/threonine-protein kinase Nek7 (Homo sapiens) (UniProt Q8TDX7); conditions: at 0.1 µM
# Sequence of Serine/threonine-protein kinase Nek7 (Homo sapiens) (Q8TDX7 whole entry, looked up): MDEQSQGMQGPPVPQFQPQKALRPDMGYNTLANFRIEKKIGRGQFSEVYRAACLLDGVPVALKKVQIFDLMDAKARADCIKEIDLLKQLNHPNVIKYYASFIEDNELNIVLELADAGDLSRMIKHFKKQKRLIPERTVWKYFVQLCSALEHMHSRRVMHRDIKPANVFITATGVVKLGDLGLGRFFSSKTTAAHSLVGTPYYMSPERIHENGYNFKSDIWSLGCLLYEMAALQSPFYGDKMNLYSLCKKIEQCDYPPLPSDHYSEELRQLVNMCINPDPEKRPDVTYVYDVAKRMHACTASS
# [19] = biological target: Serine/threonine-protein kinase Nek7 (Homo sapiens) (UniProt Q8TDX7); conditions: at 1 µM
# [20] = biological target: T7, Serine/threonine-protein kinase Nek9 (Homo sapiens) (UniProt Q8TD19); conditions: at 0.1 µM;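 note: reported value is the mean percent inhibition of NEK9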
# T7 sequence (whole entry): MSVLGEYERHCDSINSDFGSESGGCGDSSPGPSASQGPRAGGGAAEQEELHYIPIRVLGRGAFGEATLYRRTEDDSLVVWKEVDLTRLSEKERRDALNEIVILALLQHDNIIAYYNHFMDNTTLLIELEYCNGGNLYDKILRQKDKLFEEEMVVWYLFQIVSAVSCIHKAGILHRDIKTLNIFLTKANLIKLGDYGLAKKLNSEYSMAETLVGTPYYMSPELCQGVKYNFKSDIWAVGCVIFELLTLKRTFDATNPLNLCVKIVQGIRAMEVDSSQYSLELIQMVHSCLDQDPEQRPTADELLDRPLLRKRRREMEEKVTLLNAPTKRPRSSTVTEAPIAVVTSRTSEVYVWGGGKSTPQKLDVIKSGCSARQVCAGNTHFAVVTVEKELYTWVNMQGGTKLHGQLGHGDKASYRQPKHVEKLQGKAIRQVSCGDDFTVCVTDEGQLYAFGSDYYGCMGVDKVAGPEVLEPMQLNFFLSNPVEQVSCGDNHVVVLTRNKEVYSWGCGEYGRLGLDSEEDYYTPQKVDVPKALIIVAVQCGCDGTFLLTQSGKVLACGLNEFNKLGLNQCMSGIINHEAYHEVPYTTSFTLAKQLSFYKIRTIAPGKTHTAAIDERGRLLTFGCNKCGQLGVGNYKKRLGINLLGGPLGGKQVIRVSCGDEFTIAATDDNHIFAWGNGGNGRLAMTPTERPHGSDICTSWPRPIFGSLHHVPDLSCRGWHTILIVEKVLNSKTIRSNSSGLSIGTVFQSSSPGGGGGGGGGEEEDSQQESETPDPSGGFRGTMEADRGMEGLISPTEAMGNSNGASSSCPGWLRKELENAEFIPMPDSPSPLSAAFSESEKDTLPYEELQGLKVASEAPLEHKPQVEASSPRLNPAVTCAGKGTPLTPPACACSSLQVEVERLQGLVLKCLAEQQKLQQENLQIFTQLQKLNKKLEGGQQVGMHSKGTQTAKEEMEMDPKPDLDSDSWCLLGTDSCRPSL
# Sequence of Sphingosine kinase 1 (Homo sapiens) (Q9NYA1 whole entry): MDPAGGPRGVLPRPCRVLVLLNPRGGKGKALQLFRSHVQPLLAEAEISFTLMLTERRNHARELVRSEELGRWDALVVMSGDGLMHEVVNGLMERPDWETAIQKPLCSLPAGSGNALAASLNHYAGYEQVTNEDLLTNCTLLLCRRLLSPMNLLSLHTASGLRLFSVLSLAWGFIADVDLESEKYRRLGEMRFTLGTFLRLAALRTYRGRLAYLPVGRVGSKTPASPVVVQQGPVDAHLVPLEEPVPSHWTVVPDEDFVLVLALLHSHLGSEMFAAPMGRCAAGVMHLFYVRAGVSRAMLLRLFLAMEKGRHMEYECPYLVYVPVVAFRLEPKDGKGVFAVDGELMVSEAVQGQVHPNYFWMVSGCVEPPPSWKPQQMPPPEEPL
smiles,measurement,setting,value
COc1ccc2ncnc(Nc3ccc(OCc4ccccc4)cc3)c2c1,inhibition,[1],-2.59%
same,inhibition,[2],0.06%
same,inhibition,[3],0.29%
same,inhibition,[4],3.44%
same,inhibition,[5],7.23%
same,inhibition,[6],2.22%
same,inhibition,[7],-0.08%
same,inhibition,[8],2.67%
same,inhibition,[9],3.67%
same,inhibition,[10],3.74%
same,inhibition,[11],1.06%
same,inhibition,[12],0.79%
same,inhibition,[13],4.16%
same,inhibition,[14],1.74%
same,inhibition,[15],1.37%
same,inhibition,[16],4.45%
same,inhibition,[17],2.35%
same,inhibition,[18],2.47%
same,inhibition,[19],2.49%
same,inhibition,[20],-0.31%
